Values joined by “and” are separate entries in the source; they are usually repeats but may differ in a detail not shown here. Equal values may be shown once. Active and inactive are the calls of the source. The calls were made as follows: active = hit-call score of the fitted dose curve at least 0.9, where 1 is the maximum; inactive = score below 0.9.

Read-out in the assay: Vascular cell adhesion molecule 1 (VCAM1), VCAM1 (gene 7412)
The experiment in a line: BSK_LPS_VCAM1: BioMAP Diversity Plus: LPS Assay for Vascular cell adhesion molecule 1 (VCAM1) Biomarker Activity (AID 2283086). As to conditions: primary human HUVEC with PBMC; actives raise or lower the signal. Here is the method: BSK_LPS is a cell-based, multiplexed-readout assay that uses umbilical vein endothelium and peripheral blood mononuclear cells, a human vascular primary cell co-culture, with measurements taken at 24 hours after chemical dosing in a 96-well plate.BSK_LPS_VCAM1 is an assay component measured in the BSK_LPS assay. It measures VCAM-1 antibody related to regulation of gene expression using ELISA technology.Data from the assay component BSK_LPS_VCAM1 was analyzed into 1 assay endpoint. This assay endpoint, BSK_LPS_VCAM1, was analyzed with bidirectional fitting relative to DMSO as the negative control and baseline of activity. Using a type of binding reporter, gain or loss-of-signal activity can be used to understand changes in the signaling as they relate to the gene VCAM1. Furthermore, this assay endpoint can be referred to as a primary readout, because this assay has produced multiple assay endpoints where this one serves a signaling function. To generalize the intended target to other relatable targets, this assay endpoint is annotated to the cell adhesion molecules intended target family, where the subfamily is Immunoglobulin CAM.
The levels of cell surface (or secreted, indicated by the prefix "s") biomarker endpoints were measured by ELISA. Overt cytotoxicity to cells in confluent adherent cultures (all systems other than the BT system) was assessed by measuring total protein levels using sulforhodamine B (SRB) staining in parallel cultures at the time of biomarker measurements, indicated as SRB endpoints. For proliferation assays for adherent cell types, individual cell types are cultured at sub-confluence and relative cell numbers quantified by SRB staining at time points optimized for each system (48 h: 3C and CASM3C systems; 72 h: BT and HDF3CGF systems; 96 h: SAg system). SRB was performed by staining cells with 0.1% SRB after fixation with 10% TCA and reading wells at 560 nm.Viability and proliferation of PBMC (T cells) was quantified by Alamar Blue reduction for the SAg and BT systems. For PBMC viability (referred to as PBMC Cytotoxicity within the assay endpoint names), cells were plated (75,000/well in a 96-well plate) and then chemical samples added for 1 h before addition of activators, SEB and TSST-1 (20 ng/mL final concentration each). Cells were incubated for 90 h. Then, Alamar Blue (20 uL/well) (Invitrogen, Cat DAL1100) was added for 6 h, and the plates were read with a fluorescence microplate reader at 546/580 nm (excitation/emission). For PBMC proliferation, cells were plated and activated as above but incubated for only 16 h prior to addition of Alamar Blue. Plates were read after 6 h.
Regarding `C=CC(C)(CCC=C(C)C)OC(C)=O` (stereo not given), the result was inactive.
The same measure, in the same setting: then `COC1=CC(=O)C[C@@H](C)[C@]12Oc1c(Cl)c(OC)cc(OC)c1C2=O`, with “inactive”; and `CN(C)CCOC(c1ccccc1)c1ccccc1`, with “inactive”.
In the case of `CCCCCCCCCCCCCCCCCC[N+](C)(C)Cc1ccccc1`, the AC50 (as a rule, the concentration giving half of the maximal activity seen) is 3.09 µM (active).
Turning to `C[C@]12CC[C@@H]3c4ccc(O)cc4CC[C@H]3[C@@H]1C[C@@H](O)[C@@H]2O`, the result was inactive.
For the compound `CCCCCCCCCCCCOS(=O)(=O)O`, the outcome was inactive.
The same measure, in the same setting: then `O=S(=O)(O)C(F)(F)C(F)(F)C(F)(F)C(F)(F)C(F)(F)C(F)(F)C(F)(F)C(F)(F)C(F)(F)C(F)(F)F`, with “inactive”; and `O=C1NS(=O)(=O)c2ccccc21`, with “inactive”; and `OCC(CO)(CBr)CBr`, with “inactive”.
Same read-out and setting: the entry for `CS(=O)(=O)c1ccc([C@@H](CC2CCCC2)C(=O)Nc2cnccn2)cc1Cl` is “inactive”.
On the same count and under the same terms, then `CN(Cc1cnc2nc(N)nc(N)c2n1)c1ccc(C(=O)N[C@@H](CCC(=O)O)C(=O)O)cc1`, with “inactive”.
Regarding `O=C(CC(=O)C(F)(F)C(F)(F)C(F)(F)F)c1cccs1`, the AC50 was 45.7 µM (active) and 46.4 µM (active).
Regarding `COc1cc(OC)nc(NC(=O)NS(=O)(=O)Nc2ccccc2C(=O)N(C)C)n1`, the result was inactive.
For the compound `Clc1ccc(Nc2nnc(Cc3ccncc3)c3ccccc23)cc1`, the outcome was inactive.
For `C=CC(=O)OCCC(F)(F)C(F)(F)C(F)(F)C(F)(F)C(F)(F)C(F)(F)C(F)(F)C(F)(F)F`, the result was inactive.
Take `CN(C)c1ccc(C(=C2C=CC(=[N+](C)C)C=C2)c2ccccc2)cc1`: the AC50 was 0.00781 µM (active).
With `O=C1c2ccc(O)c(O)c2C(=O)c2c(O)ccc(O)c21`, the result was inactive.
Consider `C=COC(=O)C(C)(C)CCCCCC`, for which the AC50 is 31.1 µM (active).
For `O=C(CCCN1CCC(O)(c2ccc(Cl)cc2)CC1)c1ccc(F)cc1`, the outcome was inactive.
Take `COCN(COC)c1nc(N(COC)COC)nc(N(COC)COC)n1`: the outcome was inactive.
Take `Cc1ccc(N=Nc2c(O)ccc3ccccc23)c(C)c1`: the result was inactive.
Still for that read-out and setting: then `CCCCC=O`, with “inactive”; and `O=P(O)(O)CCC(F)(F)C(F)(F)C(F)(F)C(F)(F)C(F)(F)C(F)(F)F`, with “inactive”; and `O=C(NO)c1ccccc1`, with “inactive”.
Same read-out and setting: then `O=C(O)CCC(F)(F)C(F)(F)C(F)(F)C(F)(F)C(F)(F)C(F)(F)F`, with “inactive”; and `Oc1ccc(Cc2ccccc2O)cc1`, with “inactive”.
In the case of `O=C(O)C(F)(F)OC(F)(F)C(F)(F)OC(F)(F)C(F)(F)OC(F)(F)C(F)(F)C(F)(F)C(F)(F)F`, the AC50 was 45.6 µM (active) and 48.4 µM (active).
Take `CCOC(=O)CN[C@@H](C(=O)N1CC[C@H]1C(=O)NCc1ccc(/C(N)=N/O)cc1)C1CCCCC1`: the result was inactive.
Still for that read-out and setting: the entry for `O=C(c1ccccc1)c1ccccc1` is “inactive”.
In the case of `O=C1OC2(c3ccccc31)c1cc(I)c(O)c(I)c1Oc1c2cc(I)c(O)c1I`, the AC50 was 9.02 µM (active).
On to `Cc1cccc2c1ccc1ccccc12`, for which the result was inactive.
As to `CCCCCCCCCCCC`, the AC50 was 33 µM (active) and 31 µM (active).
For the compound `Oc1cc2ccccc2cc1O`, the outcome was inactive.
The same measure, in the same setting: then `CCC(C)c1ccccc1O` (stereo not given), with “inactive”.
Consider `CCCCCc1ccc(O)cc1`, for which the AC50 was 32.4 µM (active).
In the case of `CCCCc1oc2ccccc2c1C(=O)c1cc(I)c(OCCN(CC)CC)c(I)c1`, the AC50 is 24.3 µM (active).
On to `CCCCCCCCCCCCCCC`, for which the result was inactive.
Same read-out and setting: then `N=C(N)c1ccc(OCCCCCOc2ccc(C(=N)N)cc2)cc1`, with “inactive”.
For `CC(C)(C)c1ccc(O)c(O)c1`, the AC50 is 24 µM (active).
Still for that read-out and setting: the figure for `Oc1c(Cl)cc(Cl)cc1Sc1cc(Cl)cc(Cl)c1O` is 32.9 µM (active) and 30.9 µM (active).

These data come from PubChem BioAssay (EPA / NIEHS).
